Measurements published in PubChem BioAssay.
Activity calls are given as the source filed them.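 Rule for the calls, unless noted: active = compound raises insulin release from rat beta cells at 5 mM glucose, no numeric limit stated; inactive = the rest.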

What was measured:
[1] = Wnt pathway potentiators raising nuclear beta-catenin – imaging, WNT3A-conditioned medium, mouse C2C12, NPC library, primary screen (AID 1117326; in the data active = nuclear beta-catenin stimulation mostly above about 4.2%, no sharp cut-off; inactive = mostly below about 10%; note: reference of the scale not given here); conditions: stronger effect = higher value
[2] = stimulators of insulin release from INS-1E, primary screen, cell-based, 5 mM glucose, NPC library (AID 1117329); conditions: rat INS-1E insulin secretion, at 10 µM, stronger effect = higher value; note: reference of the scale not given here
[3] = growth inhibition of GSK3B-pretreated HCT116 cells – cell-based, CellTiter-Glo, 0.2 to 20 µM (AID 1117336;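 active = compounds lowering colon cancer cell viability after pretreatment blocking the GSK3B kinase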); conditions: HCT116 viability after GSK3B inhibitor, at 20 µM, stronger effect = higher value
[4] = inhibition of endothelial tube formation, primary screen, imaging, VEGF stimulated, CD31 staining, tube area, NPC library (AID 1117340;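 active = compound that reduces growth-factor-driven endothelial tube area in a mixed cell culture, no cutoff stated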); conditions: VEGF-stimulated ADSC/ECFC co-culture, at 10 µM, stronger effect = higher value
[5] = GLP1 release stimulators, primary, NCI-H716, NPC library (AID 1117341;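 active = compound raises GLP1 secretion from the human gut endocrine cells, with no numeric limit stated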; note: reference of the scale not given here); conditions: NCI-H716 cells, at 10 µM, stronger effect = higher value
[6] = HCT116 colon cancer cell growth inhibition, primary screen, CellTiter-Glo luminescence, NPC library (AID 1117342;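 active = compounds that lower survival of HCT116 colon cancer cells in the luminescence readout, no numeric limit stated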); conditions: at 20 µM (top of the series)
[7] = reduced SW480 viability measured with CellTiter-Glo, NPC library, primary (AID 1117343;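 active = compounds that lower viability of the colon cancer cells in the luminescence readout, with no numeric limit stated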); conditions: CellTiter-Glo luminescence; at 20 µM (top of the series)
[8] = NPC library primary testing for decreased DLD-1 cell viability via CellTiter-Glo (AID 1117346;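 active = compounds that lower survival of DLD-1 colon cancer cells in the luminescence readout, no cutoff given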); conditions: DLD-1 viability, CellTiter-Glo luminescence; at 20 µM (top of the series)
[9] = molecular target: 6-phosphogluconate dehydrogenase, decarboxylating (Homo sapiens) (UniProt P52209); assay: inhibition of human phosphogluconate dehydrogenase – biochemical, recombinant enzyme, NADPH absorbance, primary screen (AID 1159550;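 active = at least 20% inhibition of 6-phosphogluconate dehydrogenase activity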); conditions: recombinant 6PGD, NADPH absorbance 341 nm; at 10 µM; stronger effect = higher value
6-phosphogluconate dehydrogenase, decarboxylating (Homo sapiens), sequence (P52209 whole entry, looked up): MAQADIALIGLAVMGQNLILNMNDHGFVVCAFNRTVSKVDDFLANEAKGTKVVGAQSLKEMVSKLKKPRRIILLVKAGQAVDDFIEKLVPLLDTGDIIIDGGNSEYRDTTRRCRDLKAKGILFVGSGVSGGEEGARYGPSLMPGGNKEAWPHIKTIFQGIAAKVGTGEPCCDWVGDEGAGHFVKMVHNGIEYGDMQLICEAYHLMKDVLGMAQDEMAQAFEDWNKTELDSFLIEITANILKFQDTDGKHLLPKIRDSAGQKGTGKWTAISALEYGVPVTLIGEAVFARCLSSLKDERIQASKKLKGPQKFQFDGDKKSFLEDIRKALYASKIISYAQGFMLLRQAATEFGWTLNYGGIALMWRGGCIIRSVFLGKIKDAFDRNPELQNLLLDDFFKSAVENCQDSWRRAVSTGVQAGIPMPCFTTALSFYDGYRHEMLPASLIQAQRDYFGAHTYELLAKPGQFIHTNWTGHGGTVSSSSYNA

| SMILES | nuclear beta-catenin stimulation ([1]; at 10 µM) | nuclear beta-catenin stimulation ([1]; stimulation, at 2 µM) [%] | insulin secretion stimulation [2] | viability decrease [3] | tube area decrease [4] | GLP1 secretion stimulation [5] | inhibition of viability [6] | viability decrease (inhibition) [7] | viability decrease (inhibition) [8] | inhibition [9] |
| --- | --- | --- | --- | --- | --- | --- | --- | --- | --- | --- |
| Oc1cccc2[nH]ccc12 | 1.5% (inactive) | -1.2 | 4.05% (inactive) | 41.8% (inactive) | -3.7% (inactive) | -2.4% (inactive) | 9.6% (inactive) | 0.4% (inactive) | -8.1% (inactive) |  |
| CS(=O)(=O)c1ccc([C@@H](O)[C@@H](CO)NC(=O)C(Cl)Cl)cc1 | 2.7% (inactive) | 2.3 | 1% (inactive) | -30.5% (inactive) | 42.1% (active) | 0.4% (inactive) | 2% (inactive) | -9.6% (inactive) | -4% (inactive) | -8.02% (inactive) |
| COCCCOc1cc(C[C@@H](C[C@H](N)[C@@H](O)C[C@H](C(=O)NCC(C)(C)C(N)=O)C(C)C)C(C)C)ccc1OC | -0.6% (inactive) | 2.2 | 0.9% (inactive) | -5.3% (inactive) | 19.9% (inactive) | -4.7% (inactive) | 19.7% (inactive) | 4.7% (inactive) | 12.1% (inactive) |  |
| N=C(N)N | -1.9% (inactive) | 0.6 | 1.1% (inactive) | -1.8% (inactive) | 12.8% (inactive) | -1.2% (inactive) | 1.3% (inactive) | 1% (active) | -1.3% (inactive) | 0.391% (inactive) |
| CCCCCCCCCCCCCCCCC(C(=O)O)C(O)(CC(=O)O)C(=O)O (stereo not drawn) | -0.9% (inactive) | -0.6 | 3.2% (inactive) | 99.8% (active) | -7.3% (inactive) | -2.9% (inactive) | 99.3% (active) | 103% (active) | 102% (active) |  |
| CN1CCN(c2cc3c(cc2F)c(=O)c(C(=O)O)cn3-c2ccc(F)cc2)CC1 | 0.8% (inactive) | 0.3 | -1.1% (inactive) | 9.9% (inactive) | -7.2% (inactive) | 0.1% (inactive) | 17.4% (inactive) | -0.8% (inactive) | 2.2% (inactive) |  |
| Nc1ccc(C(=O)O)c(O)c1 | 0.9% (inactive) | 1.5 | 0.1% (inactive) | -46.6% (inactive) | 15.9% (inactive) | -6% (inactive) | -12.6% (inactive) | 12.5% (inactive) | -27.1% (inactive) | 6.71% (inactive) |
| O=c1[nH]cnc2c1ncn2[C@@H]1O[C@H](CO)[C@@H](O)[C@H]1O | -1% (inactive) | 3.1 | -0.1% (inactive) | -12.4% (inactive) | 2.1% (inactive) | 0.9% (inactive) | -0.1% (inactive) | -39.7% (inactive) | -12.5% (inactive) | -10.6% (inactive) |
| NC(CS)C(=O)O (stereo not drawn) | -0.1% (inactive) | 0.4 | -0.5% (inactive) | -0.35% (inactive) | 3.4% (inactive) | -1.7% (inactive) | 16.7% (inactive) | 34.5% (inactive) | 32.7% (inactive) |  |
| NCCCC[C@H](N[C@@H](CCc1ccccc1)C(=O)O)C(=O)N1CCC[C@H]1C(=O)O | 0.4% (inactive) | 0.9 | -0.8% (inactive) | -3.9% (inactive) | -7.9% (inactive) | 0.3% (inactive) | -5.23% (inactive) | 9.9% (inactive) | -8% (inactive) | -2.78% (inactive) |
| O=C(O)c1ccccc1Nc1cccc(C(F)(F)F)c1 | 1.3% (inactive) | 2.3 | 0.1% (inactive) | 91.3% (active) | 47.5% (active) | 9.5% (inactive) | 66.3% (active) | 70.1% (active) | 78.8% (active) | 2.7% (inactive) |
| CO[C@H]1C=CO[C@@]2(C)Oc3c(C)c(O)c4c(O)c(c(/C=N/N5CCN(C)CC5)c(O)c4c3C2=O)NC(=O)/C(C)=C\C=C[C@H](C)[C@H](O)[C@@H](C)[C@@H](O)[C@@H](C)[C@H](OC(C)=O)[C@@H]1C | 0.6% (inactive) | 1.2 | 1.4% (inactive) | 67.8% (active) | 48.6% (active) | -1.8% (inactive) | 67.5% (active) | 87.1% (active) | 65.6% (active) |  |
| CCN(CC)C(=O)N1CCN(C)CC1 | -0.1% (inactive) | 0.2 | -1.8% (inactive) | -3.6% (inactive) | -3.8% (inactive) | 4.4% (inactive) | 5.3% (inactive) | 53.1% (active) | -2.05% (inactive) | 10.8% (inactive) |
| Cc1nc2n(c(=O)c1CCN1CCC(c3noc4cc(F)ccc34)CC1)CCC[C@H]2O | 0% (inactive) | -0.1 | 1.1% (inactive) | -7.1% (inactive) | 8.8% (inactive) | -0.7% (inactive) | 20.5% (inactive) | -9.1% (inactive) | -6.6% (inactive) |  |
| CCN(CC)CCOC(=O)C(Cc1cccc2ccccc12)CC1CCCO1 (stereo not drawn) | 0.6% (inactive) | 0.5 | 7.9% (inactive) | -120% (inactive) | -1.6% (inactive) | 8.3% (active) | 26.1% (inactive) | 37.7% (inactive) | 2.6% (inactive) | -4.35% (inactive) |
